Records with an inconclusive call do not appear. Calls of active or inactive are those of the source. Calls follow the shape of the dose curve; as a rule, active = well fitted curve in the direction sought with a large enough effect in the repeat runs; inconclusive = weak or mixed curves; inactive = no such curve, though single readings can be large; an effect the other way counts as inactive or inconclusive.
Legend:
[1] = qHTS RealTime-Glo MT Cell Viability Assay in HepG2 cells - 40 hour (AID 1224870); also: nearly all actives have a fitted effect of over 50% in size
Outline: (§1)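 HepG2 cells (600/well) mixed with RealTime-Glo MT reagent, settled 5 h at 37 C/5% CO2 before compound addition. Nonlytic NanoLuc luminescence from viable-cell prosubstrate reduction read repeatedly during 40 h treatment at 37 C.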

[2] = A CellTox Green Cytotoxicity Assay to monitor cytotoxicity in HEK293 cells - 40 hour (AID 1224871); also: nearly all actives have a fitted effect of over 45% in size
Outline: (§2)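 HEK293 cells, 600/well, were preincubated 5 hours and then exposed to compounds at 37 C for up to 40 hours. A cell-impermeant cyanine dye staining dead-cell DNA was read by fluorescence at 0, 8, 16, 24, 32 and 40 h time points.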

[3] = qHTS RealTime-Glo MT Cell Viability Assay in HEK293 cells - 16 hour (AID 1224872); also: nearly all actives have a fitted effect of over 50% in size; also: potency is read from the fitted curve at half-maximal effect; as to activity change, negative = cytotoxicity: top concentration of the series differs between compounds
Outline: (§3)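 Nonlytic real-time viability readout: viable cells convert prosubstrate to NanoLuc substrate, giving luminescence proportional to live cell number. HEK293, 600 cells/well, compound added after 5 h, continuous culture at 37 C.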

[4] = qHTS RealTime-Glo MT Cell Viability Assay in HepG2 cells - 8 hour (AID 1224873); also: nearly all actives have a fitted effect of over 55% in size
Outline: as §1

[5] = qHTS RealTime-Glo MT Cell Viability Assay in HEK293 cells - 40 hour (AID 1224874); conditions: RealTime-Glo luminescence; max response: hits give low values; also: nearly all actives have a fitted effect of over 50% in size; also: potency is read from the fitted curve at half-maximal effect
Outline: (§4)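 600 cells/well were plated with the nonlytic NanoLuc/prosubstrate reagent, pre-incubated 5 h, then given 23 nL of compound in DMSO. Incubation at 37 C for 40 h, with luminescence from viable-cell-reduced substrate read repeatedly from 0 h.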

[6] = A CellTox Green Cytotoxicity Assay to monitor cytotoxicity in HEK293 cells - 24 hour (AID 1224875); also: series mostly up to about 77 µM; nearly all actives have a fitted effect of over 45% in size
Outline: as §2

[7] = A CellTox Green Cytotoxicity Assay to monitor cytotoxicity in HepG2 cells - 16 hour (AID 1224876); also: nearly all actives have a fitted effect of over 45% in size
Outline: (§5)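 HepG2 cells, 600/well, preincubated 5 h with CellTox Green dye, then exposed to Tox21 compounds in DMSO at 37 C for up to 40 h. Dead-cell DNA fluorescence read at the indicated time point.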

[8] = qHTS RealTime-Glo MT Cell Viability Assay in HepG2 cells - 32 hour (AID 1224877); also: nearly all actives have a fitted effect of over 55% in size
Outline: (§6)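 Luminescence read-out: viable HepG2 cells reduce a prosubstrate to a NanoLuc substrate, giving a signal proportional to live cell number. Reads taken at 0, 8, 16, 24, 32 and 40 h of compound exposure at 37 C.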

[9] = A CellTox Green Cytotoxicity Assay to monitor cytotoxicity in HepG2 cells - 24 hour (AID 1224878); also: nearly all actives have a fitted effect of over 45% in size
Outline: as §5

[10] = A CellTox Green Cytotoxicity Assay to monitor cytotoxicity in HepG2 cells - 40 hour (AID 1224879); also: nearly all actives have a fitted effect of over 40% in size
Outline: as §5

[11] = qHTS RealTime-Glo MT Cell Viability Assay in HEK293 cells - 0 hour (AID 1224880)
Outline: as §4

[12] = A CellTox Green Cytotoxicity Assay to monitor cytotoxicity in HEK293 cells - 32 hour (AID 1224881); also: nearly all actives have a fitted effect of over 40% in size
Outline: as §2

[13] = A CellTox Green Cytotoxicity Assay to monitor cytotoxicity in HepG2 cells - 0 hour (AID 1224882); also: nearly all actives have a fitted effect of over 35% in size
Outline: as §5

[14] = A CellTox Green Cytotoxicity Assay to monitor cytotoxicity in HepG2 cells - 32 hour (AID 1224883); also: nearly all actives have a fitted effect of over 50% in size
Outline: as §5

[15] = qHTS RealTime-Glo MT Cell Viability Assay in HepG2 cells - 16 hour (AID 1224885); also: nearly all actives have a fitted effect of over 50% in size
Outline: as §6

[16] = qHTS RealTime-Glo MT Cell Viability Assay in HEK293 cells - 24 hour (AID 1224886); also: nearly all actives have a fitted effect of over 50% in size; also: potency is read from the fitted curve at half-maximal effect; as to activity change, negative = cytotoxicity: top concentration of the series differs between compounds
Outline: as §3

[17] = qHTS RealTime-Glo MT Cell Viability Assay in HEK293 cells - 8 hour (AID 1224887); also: nearly all actives have a fitted effect of over 50% in size; also: potency is read from the fitted curve at half-maximal effect; as to activity change, negative = cytotoxicity: top concentration of the series differs between compounds
Outline: as §4

[18] = A CellTox Green Cytotoxicity Assay to monitor cytotoxicity in HEK293 cells - 16 hour (AID 1224888); also: nearly all actives have a fitted effect of over 35% in size
Outline: as §2

[19] = qHTS RealTime-Glo MT Cell Viability Assay in HepG2 cells - 0 hour (AID 1224889); also: nearly all actives have a fitted effect of over 50% in size
Outline: as §6

[20] = A CellTox Green Cytotoxicity Assay to monitor cytotoxicity in HEK293 cells - 8 hour (AID 1224884); also: nearly all actives have a fitted effect of over 35% in size
Outline: as §2
% is scaled to controls: 0 for no effect and ±100 for the full control effect.

CCCCCCCOC(=O)CCC
inactive: Potency [1] | Potency [2] | Potency [3] | outcome [4] | max response [5] 4.56% | Potency [6] | Potency [7] | Potency [8] | Potency [9] | Potency [10] | outcome [11] | Potency [12] | Potency [13] | Potency [14] | outcome [15] | Potency [16] | Potency [17] | Potency [18] | Potency [19]

O=[N+]([O-])c1nccn1CO[C@@H](CO)[C@H](O)CO
inactive: Potency [1] | Potency [2] | Potency [3] | outcome [4] | max response [5] -3.33% | Potency [6] | Potency [7] | Potency [8] | Potency [9] | Potency [10] | outcome [11] | Potency [12] | Potency [13] | Potency [14] | Potency [20] | outcome [15] | Potency [17] | Potency [18] | Potency [19]

O=c1oc2c(O)c(O)cc3c(=O)oc4c(O)c(O)cc1c4c23
inactive: activity change, negative = cytotoxic [1] -12.4% [at 15.8 µM] | cytotoxicity increase [2] 16.8% [at 15.8 µM] | activity change, negative = cytotoxicity [3] -3.75% [at 15.8 µM] | viability change, negative = cytotoxic [4] 0.835% [at 15.8 µM] | activity change [6] 21.9% [at 15.8 µM, hits give high values] | cytotoxicity increase [7] 1.02% [at 15.8 µM] | activity change, negative = cytotoxic [8] -12.3% [at 15.8 µM] | cytotoxicity [9] 4.4% [at 15.8 µM] | activity change, negative = cytotoxicity [11] -5.71% [at 15.8 µM] | cytotoxicity increase [12] 18.3% [at 15.8 µM] | cytotoxicity [13] -11.8% [at 15.8 µM] | cytotoxicity increase [14] 19.5% [at 15.8 µM] | cytotoxicity increase [20] 7.37% [at 15.8 µM] | activity change, negative = cytotoxic [15] -6.97% [at 15.8 µM] | activity change, negative = cytotoxicity [16] -7.55% [at 15.8 µM] | activity change, negative = cytotoxicity [17] -0.845% [at 15.8 µM] | activity change, negative = cytotoxicity [19] 0.919% [at 15.8 µM]

Oc1ccccc1F
inactive: Potency [1] | Potency [2] | Potency [3] | outcome [4] | Potency [6] | Potency [7] | Potency [8] | Potency [9] | outcome [11] | Potency [12] | Potency [13] | Potency [20] | outcome [15] | Potency [17] | Potency [18] | Potency [19]

Cc1cc(S(=O)(=O)O)c(N)cc1Cl
inactive: Potency [1] | Potency [2] | Potency [3] | outcome [4] | Potency [6] | Potency [7] | Potency [8] | Potency [9] | outcome [11] | Potency [12] | Potency [13] | Potency [14] | Potency [20] | outcome [15] | Potency [16] | Potency [17] | Potency [18] | Potency [19]

COc1nc(C)nc(NC(=O)NS(=O)(=O)c2ccccc2OCCCl)n1
inactive: Potency [1] | Potency [2] | outcome [4] | max response [5] 6.36% | Potency [6] | Potency [7] | Potency [8] | Potency [9] | Potency [10] | outcome [11] | Potency [12] | Potency [13] | Potency [14] | Potency [20] | outcome [15] | Potency [16] | Potency [17] | Potency [18] | Potency [19]

C[C@]12CCC(=O)C=C1CC[C@@H]1[C@@H]2CC[C@@]2(C)[C@H]1CC[C@]2(O)C(=O)CO
inactive: Potency [1] | Potency [2] | Potency [3] | outcome [4] | Potency [6] | Potency [7] | Potency [8] | Potency [9] | Potency [10] | outcome [11] | Potency [12] | Potency [13] | Potency [14] | Potency [20] | outcome [15] | Potency [17] | Potency [18]

CCOC(=O)c1ccccc1O
inactive: Potency [1] | Potency [2] | outcome [4] | max response [5] 4.34% | Potency [6] | Potency [7] | Potency [8] | Potency [9] | Potency [10] | outcome [11] | Potency [12] | Potency [13] | Potency [14] | Potency [20] | outcome [15] | Potency [16] | Potency [17] | Potency [18] | Potency [19]

Cc1ccc([N+](=O)[O-])c(N)c1
inactive: Potency [1] | Potency [2] | Potency [3] | outcome [4] | Potency [6] | Potency [7] | Potency [8] | Potency [10] | outcome [11] | Potency [12] | Potency [13] | Potency [14] | Potency [20] | outcome [15] | Potency [16] | Potency [17] | Potency [19]

C=CCCC=C
inactive: Potency [1] | Potency [2] | Potency [3] | outcome [4] | Potency [6] | Potency [7] | Potency [8] | Potency [9] | Potency [10] | outcome [11] | Potency [12] | Potency [13] | Potency [14] | Potency [20] | outcome [15] | Potency [16] | Potency [17] | Potency [18] | Potency [19]

CCc1cc2cc(OC)c(OC)cc2c(Cc2ccccc2)n1
inactive: Potency [1] | Potency [2] | outcome [4] | Potency [6] | Potency [8] | outcome [11] | Potency [12] | Potency [20] | outcome [15] | Potency [18] | Potency [19]
active: Potency [3] 16.9 µM | Potency [5] 16.9 µM | Potency [16] 16.9 µM | Potency [17] 16.9 µM

C=Cc1ccccc1
inactive: Potency [1] | Potency [2] | outcome [4] | max response [5] 10.3% | Potency [6] | Potency [7] | Potency [8] | Potency [9] | Potency [10] | outcome [11] | Potency [12] | Potency [13] | Potency [14] | Potency [20] | outcome [15] | Potency [16] | Potency [17] | Potency [18] | Potency [19]

CCN(O)CC
inactive: Potency [1] | Potency [2] | Potency [3] | outcome [4] | Potency [6] | Potency [7] | Potency [8] | Potency [9] | Potency [10] | outcome [11] | Potency [12] | Potency [13] | Potency [20] | outcome [15] | Potency [16] | Potency [17] | Potency [18] | Potency [19]

CCCCCOc1ccc(C2SC(=O)NC2=O)cc1OCC (stereo unspecified)
inactive: Potency [1] | Potency [2] | Potency [3] | outcome [4] | Potency [6] | Potency [8] | outcome [11] | Potency [12] | Potency [20] | outcome [15] | Potency [16] | Potency [17] | Potency [18] | Potency [19]
